Measured values: PubChem BioAssay (NCATS)
Inconclusive results are not listed. Active and inactive are the calls of the source. Unless noted, calls come from the whole dose curve; as a rule, active = well fitted curve in the direction sought with a large enough effect; inconclusive = small, poorly fitted or top-dose-only effect, or another doubt; inactive = no such curve, though single readings can be large; an effect the other way counts as inactive or inconclusive.

Tests used:
[1] = target: Estrogen receptor (Homo sapiens) (UniProt P03372); test: qHTS assay for small molecule agonists of estrogen receptor alpha signaling (AID 588514; calls by dose curve;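 note: 0% = vehicle only and 100% = reference agonist; nearly all actives have a fitted effect of over 70% in size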)
Method in brief: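 Cells were plated at 5000/well, incubated 4 hrs at 37 C, dosed with compound titration series, incubated 18 hrs at 37 C, loaded with CCF4 dye for 2 hrs at RT, then fluorescence was read.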

[2] = qHTS assay for small molecule antagonists of peroxisome proliferator-activated receptor delta signaling (AID 588535); conditions: HEK293T PPARd-UAS-bla, beta-lactamase FRET ratio, 18 h; 460 nm channel;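 note: cells co-treated with a PPAR-delta agonist as stimulator during compound exposure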
Method in brief: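 HEK293T PPAR-delta-UAS-bla cells, 4000/well, 2% charcoal/dextran FBS; 5 h 37 C; cpd titration; 18 h 37 C; CCF4 2 h RT; FI 460/530 nm; Hill fit → IC50, efficacy.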

[3] = target: Peroxisome proliferator-activated receptor gamma (Homo sapiens) (UniProt P37231); test: qHTS assay for small molecule agonists of peroxisome proliferator-activated receptor gamma signaling (AID 588536; active = well fitted curve in the direction sought with a large enough effect in the signal ratio, with a control signal flat, not every such curve was filed as active; the % refers to the signal ratio;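 note: 0% = DMSO basal wells and 100% = rosiglitazone at 2 µM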)
Method in brief: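 HEK293 UAS-bla reporter line, 1% charcoal/dextran FBS; titration, 16 h, 37 C; CCF4 loading 2 h RT; fluorescence 460/530 nm. Normalized to rosiglitazone 2 uM = 100%, DMSO = 0%.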

[4] = target: Vitamin D3 receptor (Homo sapiens) (UniProt P11473); test: qHTS assay for small molecule agonists of vitamin D receptor signaling (AID 588543; calls by dose curve;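 note: 0% = DMSO basal and 100% = reference agonist control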)
Method in brief: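 VDR-UAS-bla HEK293T cells, 2000/well, 2% charcoal-stripped FBS; compound titration 16 h at 37 C; CCF4 beta-lactamase ratio read. Normalized to 50 nM 1-alpha,25-dihydroxyvitamin D3 (100%) and DMSO; Hill fit gives EC50, efficacy.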

[5] = qHTS assay for small molecule agonists of retinoid X receptor alpha signaling (AID 588544; calls by dose curve; note: potency is the fitted concentration of half-maximal effect;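 for activation: 0% = DMSO basal wells and 100% = reference agonist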); conditions: HEK293T RXRa-UAS-bla, beta-lactamase reporter, 18 h; 530 nm emission
[6] = target: Retinoic acid receptor RXR-alpha (Homo sapiens) (UniProt P19793); test: as above
[7] = target: Thyroid hormone receptor beta (Homo sapiens) (UniProt P10828); test: qHTS assay for small molecule agonists of thyroid hormone receptor beta signaling (AID 588545; calls by dose curve;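 note: 0% = DMSO only and 100% = 10 nM T3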)
Method in brief: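 Efficacy and EC50 values derive from Hill fits of qHTS titration data, normalized to 10 nM T3 and DMSO-only wells. HEK 293 reporter cells were stimulated for 18 hrs at 37 C, with beta-lactamase activity measured by CCF4 fluorescence.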

[8] = qHTS assay for small molecule antagonists of retinoid X receptor alpha signaling (AID 588546; active = well fitted inhibition curve with a large enough effect in the signal ratio, with a control signal flat, not every such curve was filed as active; the % refers to the signal ratio;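 note: cells stimulated with 9-cis-retinoic acid as agonist; % is set by controls: 0 for no effect and ±100 for the full control effect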); conditions: HEK293T RXRa-UAS-bla, beta-lactamase ratio, antagonist mode; measured here: W530 green channel, cytotoxicity proxy
Method in brief: (§1)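 Beta-lactamase reporter inhibition, read as CCF4 fluorescence ratio (ex 405, em 460/530 nm) after 2 h at RT. HEK293T UAS-bla cells, 2500/well, were stimulated with 9-cis-RA at 500 or 100 nM final alongside test compound for 18 h at 37 C.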

[9] = target: Retinoic acid receptor RXR-alpha (Homo sapiens) (UniProt P19793); test: as above; conditions: HEK293T RXRa-UAS-bla, beta-lactamase ratio, antagonist mode
Method in brief: as §1

[10] = target: Thyroid hormone receptor beta (Homo sapiens) (UniProt P10828); test: qHTS assay for small molecule antagonists of thyroid hormone receptor beta signaling (AID 588547; active = well fitted inhibition curve with a large enough effect in the signal ratio, with a control signal flat, not every such curve was filed as active; the % refers to the signal ratio;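 note: cells stimulated with 0.4 nM T3 agonist during compound exposure; series mostly up to about 77 µM; % is set by controls: 0 for no effect and ±100 for the full control effect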); conditions: TR-UAS-bla HEK293, beta-lactamase ratio, antagonist mode, 18 h
Method in brief: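 Inhibition of T3-driven (0.4nM final) beta-lactamase reporter activity was measured over 0.59 nM to 92 uM compound after 18 h at 37 C. The cells were GripTite HEK293 TR-UAS-bla in charcoal/dextran-stripped serum, with CCF4 ratio read-out and IC50 from Hill fits.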

[11] = qHTS assay for small molecule activators of the p53 signaling pathway (AID 651743; active = well fitted activation curve with a large enough effect in the signal ratio, not every such curve was filed as active; the % refers to the signal ratio; note: series mostly up to about 92 µM; % of control where 0% means no effect); conditions: HCT-116 p53RE-bla, beta-lactamase FRET ratio, 16 h; activation: stronger effect = higher value
Method in brief: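 Read-out is fluorescence intensity from the LiveBLAzer B/G FRET substrate, added for 2 hours at room temperature after HCT-116 p53RE-bla cells had been incubated with compounds for 16 hours at 37 C.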

[12] = qHTS assay for environmental chemicals that activate the Aryl hydrocarbon Receptor (AhR) signaling pathway (AID 651777); conditions: 1A2-DRE human hepatoma cells, luciferase, 24 h; activation: stronger effect = higher value; note: % of control where 0% means no effect; nearly all actives have a fitted effect of over 15% in size
Method in brief: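 Luminescence read-out: One-Glo added for 30 min at RT after 24 hr compound treatment (37 C, 5% CO2) of human hepatoma cells expressing a DRE/CYP1A2 promoter–luciferase reporter; increased signal indicates AhR activation.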

[13] = qHTS assay for small molecule agonists of the antioxidant response element (ARE) signaling pathway measured by Nrf2-dependant transcriptional activity (AID 720636; active = well fitted curve in the direction sought with a large enough effect in the repeat runs; an effect the other way counts as inactive or inconclusive;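 note: HepG2 cells with an ARE-driven luciferase reporter; % of control where 0% means no effect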)
Method in brief: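 HepG2 ARE-luc reporter line, 1% dialyzed FBS; 6 hr attachment at 37 C, compound pinned in, 16 hr at 37 C/5% CO2; ONE-Glo, 30 min RT, luminescence read.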

[14] = qHTS assay for small molecule agonists of the antioxidant response element (ARE) signaling pathway measured by Nrf2-dependant transcriptional activity - cell viability counter screen (AID 720653; active = well fitted curve in the direction sought with a large enough effect in the repeat runs; an effect the other way counts as inactive or inconclusive; note: potency is the fitted concentration of half-maximal effect; for max response: % is set by controls: 0 for no effect and ±100 for the full control effect); conditions: ARE-bla HepG2 viability, CellTiter-Glo ATP luminescence, 16 h; max response: stronger effect = lower value
Method in brief: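 Cytotoxicity counter screen: intracellular ATP quantified by CellTiter-Glo luminescence in the same ARE-bla HepG2 plates, after 16 h compound exposure and a 2 h beta-lactamase substrate step.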

[15] = qHTS assay for cell viability of HEK293 cells (AID 743288); conditions: ATP luminescence (CellTiter-Glo), 18 h; max response: stronger effect = lower value; note: % is set by controls: 0 for no effect and ±100 for the full control effect; nearly all actives have a fitted effect of over 50% in size
Method in brief: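 Parental HEK293 cells, 2,000 per well, preincubated at least 5 h at 37 C, then exposed to compounds in DMSO for 18 h at 37 C. Viability by CellTiter-Glo ATP luminescence after 30 min at room temperature.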

[16] = qHTS assay for cell viability of the p53RE-bla HCT-116 cell line (AID 743292); note: nearly all actives have a fitted effect of over 55% in size; note: potency is the fitted concentration of half-maximal effect
Method in brief: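 Luminescent ATP quantitation (CellTiter-Glo) served as the viability read-out; reagent was added after 16 h compound exposure at 37 C and read after 30 min at room temperature. Cells: p53RE-bla HCT-116, 4,000 per well.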

[17] = target: Nuclear receptor subfamily 1 group I member 2 (Rattus norvegicus) (UniProt Q9R1A7); test: qHTS assay for small molecule activators of the rat pregnane X receptor (rPXR) signaling pathway (AID 651751; call rule not given here; note: 0% is about no effect); conditions: rPXR reporter cells, luciferase (One-Glo), 24 h
[18] = qHTS assay for small molecule activators of the human pregnane X receptor (PXR) signaling pathway (AID 720659; call rule not given here; note: 0% is about no effect)
[19] = target: Peroxisome proliferator-activated receptor alpha (Homo sapiens) (UniProt Q07869); test: qHTS assay for small molecule agonists of the peroxisome proliferator-activated receptor alpha (PPARalpha) signaling pathway (AID 651778); conditions: PathHunter PPARalpha complementation, chemiluminescence, 6 h; max response: stronger effect = higher value; note: % of control where 0% means no effect
Method in brief: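 Chemiluminescence from complemented enzyme reported PPARalpha activation in cells after 6 hr of compound treatment at 37 C. The detection reagent was incubated for 60 min at room temperature, and compounds were scored as agonists.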

[20] = target: Peroxisome proliferator-activated receptor gamma (Homo sapiens) (UniProt P37231); test: qHTS assay for small molecule antagonists of peroxisome proliferator-activated receptor gamma signaling (AID 588537; active = well fitted inhibition curve with a large enough effect in the signal ratio, with a control signal flat, not every such curve was filed as active; the % refers to the signal ratio;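 note: reporter cells co-stimulated with 50 nM rosiglitazone agonist during compound treatment; % of control where 0% means no effect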)
Method in brief: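 Antagonist mode, beta-lactamase reporter in HEK293; charcoal/dextran FBS 1%; 3000 cells/well, 37 C 6-6.5 h; cpd titration + rosiglitazone 50 nM final, 16 h 37 C; CCF4, 2 h RT; 460/530 nm; Hill fit → IC50, efficacy.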

Estrogen receptor (Homo sapiens), sequence (P03372 whole entry, looked up): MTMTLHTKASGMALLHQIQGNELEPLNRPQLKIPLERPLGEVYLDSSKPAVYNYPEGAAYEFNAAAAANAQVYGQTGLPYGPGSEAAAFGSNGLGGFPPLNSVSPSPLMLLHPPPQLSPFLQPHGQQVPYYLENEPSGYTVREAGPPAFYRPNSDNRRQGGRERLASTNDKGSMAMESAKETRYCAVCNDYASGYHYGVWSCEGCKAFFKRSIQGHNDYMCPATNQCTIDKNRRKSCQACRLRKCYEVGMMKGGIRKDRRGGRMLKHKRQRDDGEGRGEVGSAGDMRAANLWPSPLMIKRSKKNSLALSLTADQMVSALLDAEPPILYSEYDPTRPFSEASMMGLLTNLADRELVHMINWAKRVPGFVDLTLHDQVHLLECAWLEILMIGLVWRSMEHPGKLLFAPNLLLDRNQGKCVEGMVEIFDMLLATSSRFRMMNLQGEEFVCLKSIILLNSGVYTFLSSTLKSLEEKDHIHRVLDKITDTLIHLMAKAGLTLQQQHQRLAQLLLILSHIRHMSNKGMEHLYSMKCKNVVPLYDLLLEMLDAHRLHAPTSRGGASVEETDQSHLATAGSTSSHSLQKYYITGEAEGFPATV
Thyroid hormone receptor beta (Homo sapiens), sequence (P10828 whole entry, looked up): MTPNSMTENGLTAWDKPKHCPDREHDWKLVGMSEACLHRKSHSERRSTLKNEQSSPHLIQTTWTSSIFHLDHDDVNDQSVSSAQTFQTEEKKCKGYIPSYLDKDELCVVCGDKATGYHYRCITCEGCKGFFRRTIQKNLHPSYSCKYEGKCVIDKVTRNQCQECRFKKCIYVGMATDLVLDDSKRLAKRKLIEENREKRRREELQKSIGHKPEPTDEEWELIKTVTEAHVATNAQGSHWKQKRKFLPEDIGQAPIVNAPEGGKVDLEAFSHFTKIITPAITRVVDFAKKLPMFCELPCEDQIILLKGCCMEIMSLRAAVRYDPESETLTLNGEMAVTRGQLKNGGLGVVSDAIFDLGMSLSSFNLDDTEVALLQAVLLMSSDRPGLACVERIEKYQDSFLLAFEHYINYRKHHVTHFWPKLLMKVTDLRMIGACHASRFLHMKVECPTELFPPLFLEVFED
Vitamin D3 receptor (Homo sapiens), sequence (P11473 whole entry, looked up): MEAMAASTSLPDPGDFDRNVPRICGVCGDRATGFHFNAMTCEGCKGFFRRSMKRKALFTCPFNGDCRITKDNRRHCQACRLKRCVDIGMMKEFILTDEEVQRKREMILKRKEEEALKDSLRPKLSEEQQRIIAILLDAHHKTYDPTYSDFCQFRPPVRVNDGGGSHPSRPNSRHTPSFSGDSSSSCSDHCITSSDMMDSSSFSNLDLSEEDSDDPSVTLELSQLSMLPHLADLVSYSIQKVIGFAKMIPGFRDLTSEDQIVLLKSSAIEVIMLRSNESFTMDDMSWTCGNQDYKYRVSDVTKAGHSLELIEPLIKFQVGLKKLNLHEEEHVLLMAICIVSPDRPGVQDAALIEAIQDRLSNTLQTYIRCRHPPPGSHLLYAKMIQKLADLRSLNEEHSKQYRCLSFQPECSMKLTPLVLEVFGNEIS
Retinoic acid receptor RXR-alpha (Homo sapiens), sequence (P19793 whole entry, looked up): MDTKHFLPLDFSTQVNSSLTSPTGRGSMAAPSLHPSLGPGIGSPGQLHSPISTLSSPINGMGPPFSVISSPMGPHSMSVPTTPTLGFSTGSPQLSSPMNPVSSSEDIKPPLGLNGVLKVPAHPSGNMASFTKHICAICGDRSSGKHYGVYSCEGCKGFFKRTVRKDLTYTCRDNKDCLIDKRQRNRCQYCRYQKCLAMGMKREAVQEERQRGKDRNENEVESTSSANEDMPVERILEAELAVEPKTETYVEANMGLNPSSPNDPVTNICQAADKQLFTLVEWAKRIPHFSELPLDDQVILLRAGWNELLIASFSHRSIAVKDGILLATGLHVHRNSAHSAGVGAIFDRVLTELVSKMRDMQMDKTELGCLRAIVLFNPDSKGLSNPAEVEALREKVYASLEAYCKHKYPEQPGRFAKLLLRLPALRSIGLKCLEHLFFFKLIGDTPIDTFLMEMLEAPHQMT
Peroxisome proliferator-activated receptor gamma (Homo sapiens), sequence (P37231 whole entry, looked up): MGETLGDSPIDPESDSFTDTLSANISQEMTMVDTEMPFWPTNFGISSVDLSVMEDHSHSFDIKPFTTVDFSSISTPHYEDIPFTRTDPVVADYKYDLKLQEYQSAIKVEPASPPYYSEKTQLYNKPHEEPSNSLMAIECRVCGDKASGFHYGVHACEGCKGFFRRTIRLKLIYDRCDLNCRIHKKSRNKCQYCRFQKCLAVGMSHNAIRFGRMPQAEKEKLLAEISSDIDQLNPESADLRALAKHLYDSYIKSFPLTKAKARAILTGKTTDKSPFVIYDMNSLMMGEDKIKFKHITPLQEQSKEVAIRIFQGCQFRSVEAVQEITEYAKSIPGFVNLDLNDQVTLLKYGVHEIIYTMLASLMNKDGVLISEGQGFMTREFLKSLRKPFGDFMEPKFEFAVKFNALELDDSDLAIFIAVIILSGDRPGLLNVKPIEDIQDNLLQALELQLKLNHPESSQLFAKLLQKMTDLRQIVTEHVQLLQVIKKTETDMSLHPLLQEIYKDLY
Nuclear receptor subfamily 1 group I member 2 (Rattus norvegicus), sequence (Q9R1A7 whole entry, looked up): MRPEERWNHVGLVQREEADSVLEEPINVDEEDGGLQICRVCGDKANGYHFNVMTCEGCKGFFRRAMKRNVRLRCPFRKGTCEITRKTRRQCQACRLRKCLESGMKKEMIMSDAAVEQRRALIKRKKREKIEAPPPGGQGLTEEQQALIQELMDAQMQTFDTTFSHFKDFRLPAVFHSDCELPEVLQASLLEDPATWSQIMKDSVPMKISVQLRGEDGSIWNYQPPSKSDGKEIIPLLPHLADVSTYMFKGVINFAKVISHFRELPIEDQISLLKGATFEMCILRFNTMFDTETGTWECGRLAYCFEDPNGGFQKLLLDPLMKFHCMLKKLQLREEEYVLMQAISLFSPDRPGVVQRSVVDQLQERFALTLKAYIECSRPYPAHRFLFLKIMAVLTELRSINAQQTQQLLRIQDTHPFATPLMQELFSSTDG
Peroxisome proliferator-activated receptor alpha (Homo sapiens), sequence (Q07869 whole entry, looked up): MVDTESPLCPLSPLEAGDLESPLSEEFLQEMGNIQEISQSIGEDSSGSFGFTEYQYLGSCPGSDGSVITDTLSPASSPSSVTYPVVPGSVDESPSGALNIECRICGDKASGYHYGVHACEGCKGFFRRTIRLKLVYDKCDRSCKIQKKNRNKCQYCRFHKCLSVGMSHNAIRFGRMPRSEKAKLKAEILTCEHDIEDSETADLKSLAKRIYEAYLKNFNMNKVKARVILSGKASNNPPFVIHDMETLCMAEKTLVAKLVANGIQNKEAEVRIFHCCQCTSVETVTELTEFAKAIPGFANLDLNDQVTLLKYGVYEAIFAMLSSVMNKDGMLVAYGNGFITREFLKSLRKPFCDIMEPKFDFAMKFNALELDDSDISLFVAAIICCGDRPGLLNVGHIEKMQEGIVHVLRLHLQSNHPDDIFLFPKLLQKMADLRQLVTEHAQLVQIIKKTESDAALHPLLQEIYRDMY

CC(C)=CCC[C@@H](C)[C@H]1CC[C@@]2(C)C3=C(CC[C@]12C)[C@@]1(C)CC[C@H](O)C(C)(C)[C@@H]1CC3
-27.3%: max response [5]
inactive: Potency [1] | outcome [3] | outcome [4] | Potency [6] | Potency [7] | max response [9] 8.2% | activity change % (negative = inhibition) [10] -4.34% | activation [11] 2.67% | activation [12] 1.89% | Potency [13] | max response [14] 3.07% | max response [15] -4.2% | Potency [16] | max response [17] 0.187% | outcome [18]
37.7%: max response [2]
0.0546%: max response [8]

C=CCOC(=O)CC(C)C
inactive: Potency [1] | outcome [3] | outcome [4] | Potency [6] | Potency [7] | max response [9] 1.64% | activation [12] -1.24% | max response [19] -0.161% | Potency [13] | max response [14] -7.46% | max response [15] -9.09% | Potency [16] | max response [17] -1.76% | outcome [18]
-1.51%: max response [5]
-12.5%: max response [8]
13%: max response [2]

CCCN(CCC)c1c([N+](=O)[O-])cc(C(F)(F)F)c(N)c1[N+](=O)[O-]
inactive: Potency [1] | outcome [4] | Potency [7] | max response [9] -37.1% | activation [12] 2.99% | Potency [13] | max response [14] -7.36% | max response [15] -20.5%
active: Potency [16] 50.1 µM
-8.88%: max response [8]

CSc1ccc(Cl)cc1
24.7%: max response [2]
8.86%: max response [5]
18.6%: max response [8]
inactive: Potency [1] | outcome [3] | Potency [20] | outcome [4] | Potency [6] | Potency [7] | max response [9] -2.56% | activation [12] -3.53% | max response [19] -0.0243% | Potency [13] | max response [14] -9.05% | max response [15] -19.5% | Potency [16] | max response [17] -1.44% | outcome [18]

CCCCCCCCCCCCCC(=O)OC
-19.8%: max response [2]
-10%: max response [8]
0.848%: max response [5]
inactive: Potency [1] | outcome [3] | Potency [20] | Potency [6] | Potency [7] | max response [9] -1.05% | activity change % (negative = inhibition) [10] 3.36% | activation [12] 0.0228% | max response [19] 0.157% | Potency [13] | max response [14] -15.8% | max response [15] 4.18% | Potency [16] | max response [17] 2.49% | outcome [18]

CO/N=C1\C[C@]2(C[C@@H]3C[C@@H](C/C=C(\C)C[C@@H](C)/C=C/C=C4\CO[C@@H]5[C@H](O)C(C)=C[C@@H](C(=O)O3)[C@]45O)O2)O[C@H](/C(C)=C/C(C)C)[C@H]1C
inactive: activation [12] 0.384% | Potency [13]
active: Potency [14] 44.7 µM | Potency [16] 28.2 µM

CC(C)CCCCCCc1ccc(OCCOCCO)cc1
active: Potency [6] 3.55 µM
inactive: activation [12] -9.42% | Potency [13] | max response [14] -4.66% | max response [17] -16.1%
-48.7%: max response [5]
